From PubChem
MARV entry inh: Marburg virus entry inhibition. Marburg virus pseudotyped entry inhibition, cell reporter. 300,000 tested, 1.8% active. Potency, µM (series often up to 37.8 µM), for inactives: top-dose activity change, negative = inhibition, most hits filed as inhibitors; calls by dose curve; tested in HEK293 cells; note: potency is the fitted concentration of half-maximal effect
HCV inh: inhibitors of hepatitis C virus infection | Potency, µM (doses to about 41.8 µM), for the others: at the highest dose activity change, negative = inhibition, usual class: inhibitors | Huh7.5.1 HCVcc-Cre infection, luciferase reporter, 44 h | 340,000 tested, 3.4% active | AID 651820; active = well fitted inhibition curve with a large enough effect; inconclusive = small, poorly fitted or top-dose-only effect, or another doubt; inactive = no such curve, though single readings can be large or run the other way; note: potency is the fitted concentration of half-maximal effect
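Cells (1,000/well) were plated 4 h before compound, then infected with HCVcc-Cre virus (~0.5 moi). After 44 h further culture, infection was read as luciferase luminescence following a 15 min substrate incubation at room temperature.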
Lassa entry inh: Lassa virus entry inhibition | 300,000 tested, 1.2% active | Potency, µM (titrated, usually from 37.9 µM), for the others: top-dose activity change, negative = inhibition, actives largely listed as inhibitors | Lassa virus pseudotype entry inhibition, cell reporter; calls by dose curve; tested in HEK293 cells; note: potency is the fitted concentration of half-maximal effect; nearly all actives have a fitted effect of over 50% in size
HCMV antiviral: blocks human cytomegalovirus replication. HFF cells, HCMV-luciferase reporter, 72 h; hits give low values. activity change, negative = inhibition, % at 57.5 µM. 410,000 tested, 4.5% active. AID 1259415; in the data active = activity change below about -60%; inconclusive = no clear call, values can overlap the other calls; inactive = above about -39%
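Inhibition of viral replication was scored as loss of reporter luminescence in HFFs infected with HCMV-luciferase (MOI 1 PFU/cell) for 72 h; compounds tested at 2 doses, normalized to buffer and Salinomycin controls.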
FMDV inh: blocks foot and mouth disease virus | FMDV antiviral cell-based qHTS | Potency, µM (doses to about 57.9 µM), for the others: at the top dose activity change, negative = inhibition, usual class: inhibitors | 410,000 tested, 1.2% active; calls by dose curve; tested in HEK293T cells; note: read-out not given here; potency is the fitted concentration of half-maximal effect; nearly all actives have a fitted effect of over 45% in size
Numbers without * were called inactive; ? = inconclusive; . = not tested or not shown; [ ] = another dose, or the depositor's remark. Only some compounds are listed: those with a hit (about 7.9% of all), similar ones and a draw of the others. % is set by controls: 0 for no effect and ±100 for the full control effect.

SMILES | MARV entry inh | HCV inh | Lassa entry inh | HCMV antiviral | FMDV inh
CCOc1ccccc1N1CCN(C(=O)C2c3ccccc3Oc3ccccc32)CC1 | ? | ? | 7.1µM* | -17 | -4%
O=S(=O)(NCCNC/C=C/c1ccc(Br)cc1)c1cccc2cnccc12 | 10µM* | . | ? | . | ?
O=C(/C=C/c1ccccc1Cl)c1ccc[nH]1 | ? | ? | 0% | -62* | 38%
O=C(Nc1cn(-c2ccccc2)nc1-c1ccc(F)cc1)c1ccccc1 | 4% | -19% | 12% | -61* | 7%
COc1ccc(NS(=O)(=O)c2cc(NC(=O)c3ccc(=O)[nH]c3)ccc2N2CCCC2)cc1 | . | ? | . | -74* | 67%
Cc1ccc2c(c1)c(C)c(C)n2CC(O)Cn1nnc2ccccc21 (stereo not drawn) | 21µM* | ? | ? | -15 | -56%
Cc1ccc(C)c(N2CCN(C(=O)CCS(=O)(=O)c3cc4c(cc3Cl)NC(=O)CO4)CC2)c1 | . | . | 13%[46.1 µM] | -29 | ?
CC(=O)OC[C@@H]1O[C@H](C/C=N\OC[C@@H](C)[C@H](OCc2ccccc2)C(C)C)C=C[C@@H]1OC(C)=O | -10%[14.2 µM] | . | . | . | .
CCCCCCCCCCCCCCCC[n+]1ccc(/C=N/O)cc1 | 4.5µM* | ? | 6.5µM* | -97* | ?
Cc1ccc(NC(=O)CNC(=O)Cn2c(C)cc3ccccc3c2=O)cc1F | -1%[46.1 µM] | . | 26%[46.1 µM] | 13 | -20%
COc1ccc(NC(=O)CC2Oc3ccc(C)cc3NC2=O)cc1Cl (stereo not drawn) | -9%[46.1 µM] | . | . | -13 | -3%
COc1ccc2c(c1)[C@@H](NC(=O)OCc1ccccc1)[C@H](C)[C@@H](c1ccccc1)N2C(=O)Nc1ccc(C(F)(F)F)cc1 | . | . | . | -36 | .
COc1ccc(OCC(=O)Nc2ccc(C(=O)OCc3cc(=O)n4nc(C)sc4n3)cc2)cc1 | . | . | 2%[46.1 µM] | -28 | 10µM*
COc1ccc(Cl)cc1NC(=O)COC(=O)CC(C)(C)CC1=NS(=O)(=O)c2ccccc2N1 | . | . | ? | 3 | ?
COCCn1c(=NC(=O)c2cc(-c3cccs3)nc3ccccc23)sc2cc(S(N)(=O)=O)ccc21 | 9.2µM* | 10µM* | ? | 42 | -16%
O=C(CSc1nnc(-c2ccccc2)n1Cc1ccccc1)N1CCOCC1 | -12% | 1% | 1% | -10 | -5%
CCc1nc2ccc(C(=O)NCCc3ccc(SC)cc3)cc2nc1CC | . | . | -5%[46.1 µM] | 71 | 16%
Cc1ccc(NC(=O)CN2C(=O)COc3ccc(S(=O)(=O)Nc4ccccc4)cc32)c(C)c1 | . | . | -7%[46.1 µM] | 6 | 41%
CCc1ccc(CNC(=O)c2cc3c(C)nc4ccccc4c3o2)cc1 | . | 11µM* | . | -64* | ?
Cc1ccccc1Cn1cnc2c(NS(C)(=O)=O)c(C)c(C)cc21 | 15% | ? | 24% | 10 | ?
COC(=O)CN1[C@@]2(C#N)CCCC[C@@H]2C[C@H]2CCCC[C@]21C#N | 15% | . | . | . | .
O=C1C(n2ccc3ccccc32)c2cccc(F)c2N1Cc1ccc(C(F)(F)F)cc1 (stereo not drawn) | . | . | . | 15 | .
CN(C)c1ccc(-c2cc(O)c3ncccc3c2)cc1 | . | . | . | -97* | 31%
O=C(C1CCCCC1)N1C[C@H](n2cc(-c3ccc(F)cc3)nn2)[C@H](O)C[C@@H]1c1ccc(Cl)cc1 | 3.5µM* | . | . | . | .
COc1ccc(C(C)=O)cc1COC(=O)c1cnc(Cl)c(Cl)c1 | -1%[46.1 µM] | 11µM* | . | 71 | ?
SMILES | MARV entry inh | HCV inh | Lassa entry inh | HCMV antiviral | FMDV inh
CCCCN1C(C(=O)c2ccccc2)=C(OC(=O)CC)c2ccccc2S1(=O)=O | 7.9µM* | . | ? | -107* | 0%
CC(=O)c1ccc(F)c(-c2cc(C)cc3c2OC(CNC(=O)c2cccnc2)C3)c1 (stereo not drawn) | . | . | . | . | -3%
COc1ccc(OCC(=O)Nc2ccc(N3CCN(C(=O)c4ccccc4)CC3)c(Cl)c2)cc1 | ? | ? | ? | ? | 11µM*
Cc1cccc(C)c1NC(=O)C1N=Cc2ccccc2N=C1c1cccc(Br)c1 (stereo not drawn) | . | . | . | 35 | .
Cc1ccc(C(=O)COC(=O)CCC(=O)Nc2ccc(Oc3cc(C)ccc3C(C)C)cc2)cc1 | -18%[46.1 µM] | . | 17%[46.1 µM] | -21 | 2%
C=CCOCCC=C1c2ccccc2[C@@H](OC)[C@@H]1C | -8%[14.2 µM] | . | . | . | .
Clc1ccc(OCCN2CCOCC2)cc1Cl | -1% | -3% | -10% | -22 | 34%
O=C(Cn1cc(C(=O)c2ccco2)c2ccccc21)Nc1ccccc1F | -3%[46.1 µM] | -21% | 0% | -75* | -24%
Cc1ccc(Sc2c([N+](=O)[O-])c(=O)n(C)c3ccccc23)cc1 | . | ? | . | -20 | 22µM*
CCc1ccc(NC(=O)C2CCN(S(=O)(=O)c3c(C)noc3/C=C\c3ccc(OC)cc3)CC2)cc1 | ? | . | 29%[46.1 µM] | -32 | ?
NS(=O)(=O)c1ccc(NC(=O)c2ccc3c(c2)CCN3S(=O)(=O)c2ccccc2)cc1 | -3%[46.1 µM] | 32µM* | -15%[46.1 µM] | ? | -30%
O=C(Cc1ccc(S(=O)(=O)N2CCOCC2)s1)N1CCN(c2cccc(C(F)(F)F)c2)CC1 | . | 13µM* | . | . | -27%
O=C1C=C(NCCN2CCOCC2)C(=O)c2cnccc21 | 2.9µM* | ? | ? | . | .
Cc1cccc(OCCCC(=O)Nc2ccc(N(C)C)cc2)c1 | 6% | -5% | 19% | 40 | 56%
O=C(Nc1ccc2nc(-c3ccccc3)[nH]c2c1)c1ccco1 | ? | ? | ? | -67* | 19%
O=C(CNS(=O)(=O)c1ccccc1)N/N=C/c1ccccc1[N+](=O)[O-] | 1%[46.1 µM] | -2% | -8%[46.1 µM] | -65* | -11%
O=C(Nc1ccc(N2CCOCC2)nc1)c1ccc(C(F)(F)F)cc1 | 9%[46.1 µM] | 7.1µM* | ? | -68* | 8.9µM*
CCOC(=O)Cc1c(C)nc2cc(-c3ccc(C(C)(C)C)cc3)[nH]n2c1=O | ? | 13µM* | 2% | -29 | 1%
CN(C)S(=O)(=O)c1cccc(NC(=O)c2ccc(OC(F)(F)F)cc2)c1 | ? | ? | ? | -95* | ?
CCc1ccc(C(=O)/C=C/c2ccc([N+](=O)[O-])o2)cc1 | ? | -6% | ? | 29 | 35µM*
Cc1cc(C)c(NC(=O)CCCN2CCCC2)c(C)c1 | 2%[46.1 µM] | 8% | -1%[46.1 µM] | -67* | -3%
CCOC(=O)c1cc(-c2ccccc2)n(CCC(=O)Nc2cc(C)cc(C)c2)c1C | . | . | -9%[46.1 µM] | 115 | -23%
COC(=O)/C(=C\c1cc(OC)c(OC)c(OC)c1)c1nc2ccccc2[nH]1 | -16%[46.1 µM] | ? | ? | -98* | 16µM*
CCc1ccc(NC(=O)CSc2nc(=O)n(CCN(C)C)c3c2CCCC3)cc1 | 13µM* | ? | ? | -19 | 35%
CCCCOC(=O)Nc1ccc(S(=O)(=O)Nc2nc(C)cc(C)n2)cc1 | -6% | 3% | -22%[14.3 µM] | 25 | 50%
CC1(C)Cc2ccccc2-c2nnc(SCC(=O)N3CCN(c4ccccc4)CC3)n21 | ? | ? | ? | -92* | ?
O=C(Nc1ccc(Cl)cc1)C1CCCN(S(=O)(=O)c2ccc3[nH]c(=O)ccc3c2)C1 (stereo not drawn) | . | . | 10%[46.1 µM] | -24 | -28%
Cc1cccc(C(C)C)c1NC(=O)c1c(-c2ccccc2)noc1C | . | 14% | . | -62* | 40%
CCC[C@@H]1[C@@H]2C(=O)N(c3ccccc3OC)C(=O)[C@H]2ON1c1ccccc1 | 2% | . | . | . | .
